PubChem BioAssay (NCI)
About 83,000 compounds went through this panel and 20% of them were active in at least one assay; those are over-represented in the sample as a whole.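 The test compound was applied at a single concentration to cells in 96-well plates for 48 hours, and percent growth was recorded.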 A number with no mark means an inactive call. Active and inactive are the calls of the source. The calls were made as follows: active = growth percent below 10; inactive = the rest.

Legend:
Assay in all cases: NCI-60 one-dose screen, 48 h (100 = growth as untreated, 0 = no growth, -100 = all killed)
Conditions in all cases: 10 µM
NCI-H23 lung = tested on: NCI-H23 lung
NCI-H226 lung = tested on: NCI-H226 lung
NCI-H322M lung = tested on: NCI-H322M lung
HOP-62 NSCLC = tested on: HOP-62 NSCLC
HOP-92 NSCLC = tested on: HOP-92 NSCLC
NCI-H522 lung = tested on: NCI-H522 lung
A549/ATCC NSCLC = tested on: A549/ATCC NSCLC
786-0 renal = tested on: 786-0 renal
COLO 205 colon = tested on: COLO 205 colon
DU-145 prostate = tested on: DU-145 prostate
K-562 leukemia = tested on: K-562 leukemia
MALME-3M melanoma = tested on: MALME-3M melanoma
MDA-MB-231 breast = tested on: MDA-MB-231 breast
RXF 393 renal = tested on: RXF 393 renal
SF-268 CNS = tested on: SF-268 CNS
SF-295 CNS = tested on: SF-295 CNS
SF-539 CNS = tested on: SF-539 CNS
UACC-257 melanoma = tested on: UACC-257 melanoma
M14 melanoma = tested on: M14 melanoma

Cc1cccc2c1O/C(=C\c1ncc([N+](=O)[O-])n1C)C2=O was tested. Which growth (NCI-H23 lung) did it give?
The growth was -13.7% (active).

And the growth (NCI-H226 lung)?
The growth was -25% (active).

What about the growth (NCI-H322M lung) of the same compound?
The growth was -17.9% (active).

And the growth (HOP-62 NSCLC)?
Its growth is -33.5% (active).

What about the growth (HOP-92 NSCLC) of the same compound?
The growth was -32.6% (active).

And the growth (NCI-H522 lung)?
Its growth is -55.8% (active).

And the growth (A549/ATCC NSCLC)?
The growth was -25.7% (active).

What about the growth (786-0 renal) of the same compound?
Its growth is -28.5% (active).

What about the growth (COLO 205 colon) of the same compound?
The growth was -52.3% (active).

And the growth (DU-145 prostate)?
The growth was -29.7% (active).

And the growth (K-562 leukemia)?
The growth was 0.421% (active).

And the growth (MALME-3M melanoma)?
Its growth is -51.5% (active).

What about the growth (MDA-MB-231 breast) of the same compound?
The growth was -7.78% (active).

And the growth (RXF 393 renal)?
Its growth is -63.7% (active).

What about the growth (SF-268 CNS) of the same compound?
The growth was -26.4% (active).

What about the growth (SF-295 CNS) of the same compound?
Its growth is -15.2% (active).

What about the growth (SF-539 CNS) of the same compound?
The growth was -61% (active).

And the growth (UACC-257 melanoma)?
Its growth is -40.8% (active).

And the growth (M14 melanoma)?
The growth was -49.2% (active).

What does the source list for CCCc1c(C)nc2scc(-c3ccc(Cl)cc3)n2c1=O?
growth (NCI-H23 lung): 100%; growth (NCI-H226 lung): -100% (active); growth (NCI-H322M lung): 102%; growth (HOP-62 NSCLC): 88.9%; growth (HOP-92 NSCLC): 92.5%; growth (NCI-H522 lung): 94.3%; growth (A549/ATCC NSCLC): 104%; growth (786-0 renal): 101%; growth (DU-145 prostate): 105%; growth (K-562 leukemia): 99.3%; growth (MALME-3M melanoma): 116%; growth (MDA-MB-231 breast): 109%; growth (RXF 393 renal): 92.7%; growth (SF-268 CNS): 98.3%; growth (SF-295 CNS): 105%; growth (SF-539 CNS): 101%; growth (UACC-257 melanoma): 110%; growth (M14 melanoma): 107%

With CC(=O)OC1Oc2ccccc2-c2oc(=O)c(-c3cc(=O)oc4cc(O)ccc34)cc21 (configuration not stated) as the compound, how does the growth (NCI-H23 lung) read?
The growth was 80.8%.

What about the growth (NCI-H226 lung) of the same compound?
Its growth is 91.5%.

And the growth (NCI-H322M lung)?
Its growth is 89.2%.

And the growth (HOP-62 NSCLC)?
Its growth is 93.8%.

What about the growth (HOP-92 NSCLC) of the same compound?
Its growth is 44.8%.

What about the growth (NCI-H522 lung) of the same compound?
Its growth is 69.6%.

What about the growth (A549/ATCC NSCLC) of the same compound?
Its growth is 84.3%.

And the growth (786-0 renal)?
Its growth is 80.4%.

What about the growth (COLO 205 colon) of the same compound?
The growth was 101%.

What about the growth (DU-145 prostate) of the same compound?
The growth was 78.3%.

What about the growth (K-562 leukemia) of the same compound?
Its growth is 33.2%.

What about the growth (MALME-3M melanoma) of the same compound?
Its growth is 68.9%.

And the growth (MDA-MB-231 breast)?
The growth was 86.3%.

And the growth (SF-268 CNS)?
The growth was 97.1%.

What about the growth (SF-295 CNS) of the same compound?
The growth was 73.6%.

And the growth (SF-539 CNS)?
The growth was 89%.

What about the growth (UACC-257 melanoma) of the same compound?
Its growth is 80.1%.

And the growth (M14 melanoma)?
Its growth is 72.1%.

Which growth (NCI-H23 lung) does the source give for COc1cc(/C=C/C(=O)c2cc(-c3ccc(F)cc3)ccc2O)cc(OC)c1OC here?
Its growth is 56.3%.

What about the growth (NCI-H226 lung) of the same compound?
The growth was 83.5%.

What about the growth (NCI-H322M lung) of the same compound?
Its growth is 93.6%.

And the growth (HOP-62 NSCLC)?
Its growth is 115%.

What about the growth (HOP-92 NSCLC) of the same compound?
Its growth is 57.8%.

What about the growth (NCI-H522 lung) of the same compound?
Its growth is 58.7%.

And the growth (A549/ATCC NSCLC)?
Its growth is 83.5%.

What about the growth (786-0 renal) of the same compound?
Its growth is 94.1%.

What about the growth (COLO 205 colon) of the same compound?
Its growth is 88.2%.

What about the growth (DU-145 prostate) of the same compound?
The growth was 91.1%.

What about the growth (K-562 leukemia) of the same compound?
Its growth is 34.5%.

And the growth (MDA-MB-231 breast)?
Its growth is 60.7%.

And the growth (RXF 393 renal)?
Its growth is 104%.

And the growth (SF-268 CNS)?
Its growth is 85.7%.

And the growth (SF-295 CNS)?
The growth was 95.1%.

And the growth (SF-539 CNS)?
Its growth is 89%.

And the growth (UACC-257 melanoma)?
The growth was 68.4%.

And the growth (M14 melanoma)?
The growth was 86.2%.

Which results are given for CCOC(=O)c1ccc(N(C=O)CCC(=O)CCl)cc1?
growth (NCI-H23 lung): 19.5%; growth (NCI-H226 lung): 36.2%; growth (NCI-H322M lung): 75.6%; growth (HOP-62 NSCLC): 29.8%; growth (HOP-92 NSCLC): -7.96% (active); growth (NCI-H522 lung): -71.9% (active); growth (A549/ATCC NSCLC): 12.3%; growth (786-0 renal): 2.2% (active); growth (COLO 205 colon): -9.81% (active); growth (DU-145 prostate): -25.8% (active); growth (K-562 leukemia): 4.03% (active); growth (MALME-3M melanoma): 45.1%; growth (MDA-MB-231 breast): -16.5% (active); growth (RXF 393 renal): -37.7% (active); growth (SF-268 CNS): 6.04% (active); growth (SF-295 CNS): -16.1% (active); growth (SF-539 CNS): -31.2% (active); growth (UACC-257 melanoma): 39%; growth (M14 melanoma): -5.18% (active)
